Records with an inconclusive call do not appear. Where a call stands in place of a potency, no number is given. Activity calls are given as the source filed them. The call rests on the fitted dose curve; in most records, active means well fitted cell-killing curve with a large enough effect in the repeat runs; inconclusive means weak or mixed curves; inactive means no such curve, though single readings can be large or run the other way.
Test: qHTS assay to identify small molecule antagonists of the androgen receptor (AR) signaling pathway - cell viability counter screen (AID 743033; further: nearly all actives have a fitted effect of over 45% in size)
Conditions: AR-bla HEK293 viability, CellTiter-Glo luminescence, 16 h; series mostly up to 58.5 µM
Excerpt: National Center for Advancing Translational Sciences [NCATS]
NIH Chemical Genomics Center [NCGC]
U.S. Environmental Protection Agency [EPA]
National Institutes of Environmental Health Sciences [NIEHS]
National Toxicology Program [NTP]
U.S. Food and Drug Administration [FDA]
Androgen receptor (AR), a nuclear hormone receptor, plays a critical role in AR-dependent prostate cancer and other androgen related diseases. Endocrine disrupting chemicals (EDCs) and their interactions with steroid hormone receptors like AR may cause disruption of normal endocrine function as well as interfere with metabolic homeostasis, reproduction, developmental and behavioral functions. To identify the compounds that inhibit AR signaling, GeneBLAzer AR-UAS-bla-GripTite cell line (Invitrogen, Carlsbad, CA, USA) containing a beta-lactamase reporter gene under control of an Upstream Activator Sequence (UAS) stably integrated into HEK293 cells was used to screen the Tox21 10K compound library. The cytotoxicity of the Tox21 compound library against the AR-bla cell line was tested in parallel by measuring the cell viability using CellTiter-Glo assay in the same wells.
Tox21 Assay Protocol Summary:
AR-bla cells were dispensed at 2,000 cells/5 uL of assay medium per well into black wall/clear-bottom 1536-well plates using a Multidrop Combi (ThermoFisher Scientific, Waltham, MA) dispenser. After the assay plates were incubated at a 37C and 5% CO2 for 4 hr, 23 nL of compounds dissolved in DMSO, positive controls or DMSO only was transferred to the assay plate by a Pintool station (Kalypsys, San Diego, CA), followed by addition of 1 uL of agonist (R1881) in culture medium using a Bioraptr Flying Reagent Dispenser (FRD) workstation (Beckman Coulter, Indianapolis, IN, USA). The plates were incubated at a 37C and 5% CO2 for 16 h. After 1 uL of LiveBLAzerTM B/G FRET substrate was added using a Bioraptr FRD, the plates were incubated at room temperature for 2 h and fluorescence intensity was measured by an Envision plate reader (PerkinElmer, Shelton, CT). For cell viability readout that measures cytotoxicity, 4 ul/well of CellTiter-Glo reagent was added into the assay plates using a Bioraptr FRD. After 30 min incubation at room temperature, the luminescence intensity in the plates was measured using a ViewLux (PerkinElmer) plate reader.

SMILES | Potency | activity change, negative = cytotoxicity
N[C@@H]1C[C@H]1c1ccccc1 | inactive | –
C=CC=O | inactive | –
ClC1=C(Cl)C2(Cl)C(CBr)CC1(Cl)C2(Cl)Cl (stereo not given) | inactive | –
CN(C)C(=O)Oc1cc(OC(=O)N(C)C)cc(C(O)CNC(C)(C)C)c1 (stereo not given) | inactive | –
CNC(=O)O/N=C(/CSC)C(C)(C)C | inactive | –
CCC(=O)OC1(c2ccccc2)CCN(C)CC1 | inactive | –
COP(=O)(OC)O/C(C)=C/C(=O)N(C)C | inactive | –
CN(CCO)CCO | inactive | –
CCCC[N+](=O)[O-] | inactive | –
Clc1cc2c(cc1Cl)Oc1cc(Cl)c(Cl)cc1O2 | – | -3.41% [at 0.284 µM] (inactive)
CC(=O)OCC1=C(C(=O)O)N2C(=O)[C@@H](N)[C@H]2SC1 | inactive | –
CCOC(=O)COc1ccc(Cl)cc1Cl | inactive | –
CCOC(=O)CC(SP(=S)(OC)OC)C(=O)OCC (stereo not given) | inactive | –
CC[C@@H](CO)NC(=O)[C@@H]1C=C2c3cccc4c3c(cn4C)C[C@H]2N(C)C1 | inactive | –
CCC(=O)c1ccc(Cl)cc1 | inactive | –
C/C=C/CC#N | inactive | –
CC(C)(N)Cc1ccc(Cl)cc1 | inactive | –
N[C@@H](Cc1ccc(Oc2cc(I)c(O)c(I)c2)c(I)c1)C(=O)O | inactive | –
CN1C(=O)COc2c(C(=O)NC3CN4CCC3CC4)cc(Cl)cc21 (stereo not given) | inactive | –
BrCc1ccc(Br)cc1 | inactive | –

SMILES | Potency | activity change, negative = cytotoxicity
CC(C)(C1CCC(O)CC1)C1CCC(O)CC1 (stereo not given) | inactive | –
ClCCCCl | inactive | –
O=c1[nH]c2ccccc2o1 | inactive | –
CCOC(=O)N(C)N=O | inactive | –
Cn1c(CCCC(=O)O)nc2cc(N(CCCl)CCCl)ccc21 | inactive | –
c1ccc2c(c1)CCNC2 | inactive | –
COC(=O)c1ccccc1CS(=O)(=O)NC(=O)Nc1nc(OC)cc(OC)n1 | inactive | –
Cn1c(N)nc2c3cccnc3ccc21 | inactive | –
CC(=O)CN(CC(C)=O)N=O | inactive | –
CCOC(=O)c1ncn2c1CN(C)C(=O)c1c(I)cccc1-2 | inactive | –
O=P(O)(O)CN(CP(=O)(O)O)CP(=O)(O)O | inactive | –
CCCC(C)(COC(N)=O)COC(N)=O | inactive | –
CCC1(c2cccc(O)c2)CCCCN(C)C1 (stereo not given) | inactive | –
CNC(=O)Oc1cc(C)c(N(C)C)c(C)c1 | inactive | –
CCOC(=O)C(Cl)Cc1cc(-n2nc(C)n(C(F)F)c2=O)c(F)cc1Cl (stereo not given) | inactive | –
COc1cccc(C=O)c1 | inactive | –
O=C(O)C(Cl)Br (stereo not given) | inactive | –
COC1=CC(=O)O[C@@H](/C=C/c2ccccc2)C1 | inactive | –
CCc1cc(OC)c(C[C@H](C)N)cc1OC | inactive | –
CCOC(=O)NC(C)(C)Cc1ccc(Cl)cc1 | inactive | –
